Data published in PubChem BioAssay AID1159580 (chemical genetic matrix, 2015).
In all, about 5,500 compounds went through this assay and about 2,000 (36%) were called active. Not shown: some 18% with an inconclusive outcome. Rule as the data show it: active = normalized growth mostly below about 0.91 (no sharp cut-off); inconclusive = no clear call, values can overlap the other calls; inactive = mostly above about 0.92. This is one part of the list.

Assay: chemical genetic growth profiling, strain panel (AID 1159580);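 also: tested at 20 µM; growth read once vehicle control cultures reached saturation at 30 °C; 1 = growth at the plate median or of vehicle wells; lower values mean less growth of the strain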
Conditions: S. cerevisiae deletion strains, growth OD

Measured: normalized growth

C[C@]12CC[C@H]3[C@@H](CCC4C[C@H](O)CC[C@@]43C)[C@@H]1CC[C@@H]2O (stereo partly specified)
inactive: locus YAL013W, strain DEP1, stronger effect = lower value 0.946 | locus YAL040C, strain CLN3, stronger effect = lower value 1.02 | locus YCL061C, strain MRC1 (second series), stronger effect = lower value 1 | locus YDR363W, strain ESC2, stronger effect = lower value 0.987 | locus YER002W, strain NOP16, stronger effect = lower value 1 | locus YJR075W, strain HOC1, stronger effect = lower value 1.06 | locus YMR263W, strain SAP30, stronger effect = lower value 1.03 | locus YMR307W, strain GAS1, stronger effect = lower value 0.977 | locus YNL128W, strain TEP1, stronger effect = lower value 1.03 | locus YNL175C, strain NOP13, stronger effect = lower value 1.02 | locus YNL197C, strain WHI3, stronger effect = lower value 0.964 | locus YNL224C, strain SQS1, stronger effect = lower value 1.01 | locus YNL322C, strain KRE1, stronger effect = lower value 1.02 | locus YOR083W, strain WHI5 (second series), stronger effect = lower value 0.966 | locus YPL055C, strain LGE1, stronger effect = lower value 1.03 | locus YPL241C, strain CIN2, stronger effect = lower value 1.03
